Laboratory results taken from PubChem BioAssay AID1159580 (chemical genetic matrix, 2015).
Screen size: about 5,500 compounds; about 2,000 (36%) were called active. Another 18% or so got no clear call; they are omitted. Rule as the data show it: active = normalized growth mostly below about 0.91 (no sharp cut-off); inconclusive = no clear call, values can overlap the other calls; inactive = mostly above about 0.92. Some of the results follow.

Experiment: chemical genetic growth profiling, strain panel (AID 1159580);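 also: tested at 20 µM; growth read once vehicle control cultures reached saturation at 30 °C; 1 = growth at the plate median or of vehicle wells; lower values mean less growth of the strain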
Conditions: S. cerevisiae deletion strains, growth OD

Measured: normalized growth

C#CCn1c(=O)c2c(ncn2C)n(C)c1=O
inactive: locus YAL013W, strain DEP1, hits give low values 0.982 | locus YAL040C, strain CLN3, hits give low values 1.01 | locus YCL061C, strain MRC1 (second series), hits give low values 1.01 | locus YDR150W, strain NUM1, hits give low values 0.999 | locus YDR363W, strain ESC2, hits give low values 0.989 | locus YER002W, strain NOP16, hits give low values 0.997 | locus YGR078C, strain PAC10, hits give low values 1.01 | locus YGR229C, strain SMI1, hits give low values 1.03 | locus YJR075W, strain HOC1, hits give low values 0.994 | locus YMR263W, strain SAP30, hits give low values 0.995 | locus YMR307W, strain GAS1, hits give low values 1.01 | locus YNL175C, strain NOP13, hits give low values 0.998 | locus YNL197C, strain WHI3, hits give low values 0.977 | locus YNL224C, strain SQS1, hits give low values 1.01 | locus YNL322C, strain KRE1, hits give low values 0.987 | locus YOR083W, strain WHI5 (second series), hits give low values 0.965 | locus YPL241C, strain CIN2, hits give low values 1
